About 750 (31%) of roughly 2,400 compounds were called active. The list shows a part of the results. Unmarked numbers belong to inactive results.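 How the source made its calls: active means median signal gain over dofetilide-blocked control wells reaching their mean plus 3 SD, so readout 1 at least 0; inactive means the rest.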
Each compound was assayed against Voltage-gated inwardly rectifying potassium channel KCNH2 (Homo sapiens) (UniProt Q12809) (assay: hERG protection against dofetilide inhibition, confirmation, cell-based, thallium flux, duplicate retest, dofetilide IC70 (AID 1835)). Settings: hERG cell line, FluxOR thallium flux, dofetilide-blocked; at 10 µM; hits give high values.
Voltage-gated inwardly rectifying potassium channel KCNH2 (Homo sapiens), sequence (Q12809 whole entry, looked up): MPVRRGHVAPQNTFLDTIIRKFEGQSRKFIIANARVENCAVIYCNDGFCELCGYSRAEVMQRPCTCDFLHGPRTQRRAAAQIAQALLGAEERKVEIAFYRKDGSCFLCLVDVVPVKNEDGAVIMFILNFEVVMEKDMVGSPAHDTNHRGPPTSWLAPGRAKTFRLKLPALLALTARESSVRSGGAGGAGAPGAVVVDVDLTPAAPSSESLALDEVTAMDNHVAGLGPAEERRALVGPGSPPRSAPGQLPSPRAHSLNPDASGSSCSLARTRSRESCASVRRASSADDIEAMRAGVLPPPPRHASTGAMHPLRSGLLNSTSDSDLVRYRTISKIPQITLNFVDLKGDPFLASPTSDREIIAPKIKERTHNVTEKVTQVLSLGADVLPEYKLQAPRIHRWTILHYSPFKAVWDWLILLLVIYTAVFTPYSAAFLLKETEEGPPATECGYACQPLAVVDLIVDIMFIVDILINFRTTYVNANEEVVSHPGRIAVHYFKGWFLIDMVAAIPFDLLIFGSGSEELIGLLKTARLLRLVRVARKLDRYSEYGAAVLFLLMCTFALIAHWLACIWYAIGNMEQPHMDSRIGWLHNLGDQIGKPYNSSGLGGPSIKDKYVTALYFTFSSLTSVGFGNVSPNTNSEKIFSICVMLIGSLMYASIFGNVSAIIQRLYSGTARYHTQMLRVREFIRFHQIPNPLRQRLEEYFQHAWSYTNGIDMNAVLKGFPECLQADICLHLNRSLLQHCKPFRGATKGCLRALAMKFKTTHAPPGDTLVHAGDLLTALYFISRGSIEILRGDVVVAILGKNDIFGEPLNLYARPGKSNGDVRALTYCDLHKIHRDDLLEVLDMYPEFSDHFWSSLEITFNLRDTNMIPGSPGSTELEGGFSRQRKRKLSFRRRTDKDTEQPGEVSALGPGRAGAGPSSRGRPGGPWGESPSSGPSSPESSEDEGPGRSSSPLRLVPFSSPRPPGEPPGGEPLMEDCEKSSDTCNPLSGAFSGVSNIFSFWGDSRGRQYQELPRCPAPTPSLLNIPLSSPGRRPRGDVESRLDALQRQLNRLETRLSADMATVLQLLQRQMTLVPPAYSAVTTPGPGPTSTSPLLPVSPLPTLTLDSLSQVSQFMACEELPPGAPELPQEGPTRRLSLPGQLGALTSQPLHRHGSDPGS

Row | SMILES | activity increase over dofetilide control, less the hit threshold
1 | O=C(CC1NC(=O)NC1=O)Nc1ccccc1 (stereo not given) | -19%
2 | COc1cc(/C=C2/OC(=O)c3cc([N+](=O)[O-])ccc32)cc(OC)c1OC | -10%
3 | COc1ccc(Cl)cc1C(=O)NNC(=S)NC(=O)/C=C/c1ccco1 | -4%
4 | O=c1ccc(N=Nc2ccccc2)ccc1O | 68% (active)
5 | O=C(CS(=O)(=O)Cc1ccccc1)Nc1ccc(Cl)cn1 | -11%
6 | CCOc1cc(-n2ncc(C#N)c2N)nc(SC)n1 | -12%
7 | CCCCc1c(C)[nH]c(C(=O)OCC)c1C | -14%
8 | Cc1ccc(C)c(NC(=O)CCN2C(=O)[C@@H]3Cc4ccccc4CN3C2=O)c1 | -17%
9 | CC(/C=C1\SC(=S)N(NS(=O)(=O)c2ccccc2)C1=O)=C\c1ccccc1 | 15% (active)
10 | N#Cc1c(-c2ccco2)c2c([nH]c1=S)CCCC2 | -9%
11 | Brc1ccc(-c2csc(N3CCCCCC3)n2)cc1 | -3%
12 | CCOc1ccc(/C=C2\CCc3ccccc3C2=O)cc1 | -13%
13 | COc1ccccc1-n1cnc2sc(C)c(C)c2c1=O | -6%
14 | Cc1ccc(Nc2nc(-c3cccs3)cs2)nc1 | 1% (active)
15 | COc1ccc(Cc2c(O)nc(SCC(C)C)[nH]c2=O)cc1 | -18%
16 | c1ccc(CCCNc2ncnc3nc[nH]c23)cc1 | 11% (active)
17 | COc1cccc(NC(=O)CSCc2n[nH]c(=O)[nH]2)c1 | -20%
18 | COc1ccccc1C(=O)NNC(=O)C(=O)NC1CCCCC1 | 49% (active)
19 | O=C(CCSCCc1ccccn1)Nc1cccc([N+](=O)[O-])c1 | -4%
20 | COc1cc(C(=O)NCc2ccc(-c3nc4ccccc4o3)cc2)cc(OC)c1OC | -12%
21 | N#Cc1c2n(c3c(=O)n(Cc4ccc(Cl)cc4)cnc13)CCCC2 | -14%
22 | Cc1cccc(OCC(=O)NC(=S)N2CCCc3ccccc32)c1 | -10%
23 | Nc1cc(-c2ccc(Br)cc2)[nH]n1 | -11%
24 | O=C(Nc1ccccc1)O/N=C/c1ccncc1 | -7%
25 | O=C(NC(=S)Nc1ccc(C(F)(F)F)cc1)c1csnn1 | 60% (active)

Row | SMILES | activity increase over dofetilide control, less the hit threshold
26 | COc1ccc(-c2ccc3c(N)c(C(=O)c4ccc(OC)c(OC)c4)sc3n2)cc1 | -9%
27 | CC(C)(C)c1ccc(/C=N/NC(=S)Nc2cccnc2)cc1 | -11%
28 | COc1cccc2sc(Nc3nnc(-c4cccs4)o3)nc12 | 52% (active)
29 | O=c1c(C(c2ccc(O)cc2)c2c(O)nc3n(c2=O)CCS3)c(O)nc2n1CCS2 | 3% (active)
30 | Nc1ncnc(NC2CCS(=O)(=O)C2)c1[N+](=O)[O-] (stereo not given) | -12%
31 | Cc1c(N2C(=O)/C(=C\c3ccccc3O)SC2=S)c(=O)n(-c2ccccc2)n1C | 14% (active)
32 | Oc1c(N=Nc2ccccn2)ccc2ccccc12 | -5%
33 | O=C(CN1C(=O)c2cccc3cccc1c23)Nc1cccnc1 | -17%
34 | CC(C)c1ccc(NC(=O)C2CC3CCC2C3)cc1 (stereo not given) | -10%
35 | Cc1cc(=O)oc2cc(OC(C(=O)O)c3ccccc3)ccc12 (stereo not given) | -19%
36 | CC(C)(C)NC(=O)C(=O)NNC(=O)COc1ccc(Br)cc1 | 33% (active)
37 | CCCn1c(=S)[nH]c2sc3c(c2c1=O)CCCC3 | 76% (active)
38 | Nc1nc2n(n1)C(=O)CC(c1ccc(Cl)cc1)N2 (stereo not given) | -10%
39 | O=C(CCc1ccc(S(=O)(=O)N2CCCCC2)cc1)c1nnc(-c2ccccc2)o1 | -14%
40 | O=C(NC(=S)N(CCCCO)C1CCCCC1)c1sc2ccccc2c1Cl | 29% (active)
41 | COc1ccc(C(CC(=O)N2CCOCC2)c2c(O)cc(OC)cc2OC)cc1 (stereo not given) | -13%
42 | Cc1oc2cc(O)ccc2c(=O)c1N1C(=O)c2ccccc2C1=O | -4%
43 | Cc1nc(NC(=S)NC(=O)COc2ccc(Cl)cc2)ccc1Br | 0%
44 | COc1cccc(CCNS(=O)(=O)CCNC(=O)c2cccc(OC)c2)c1 | -15%
45 | COc1ccc(C(=O)NC(=S)N2CCC(C)CC2)cc1 | -11%
46 | Cc1ccc(/C=N/Nc2nc(C(C)(C)C)cs2)o1 | -17%
47 | CCOC(=O)CN1C(=O)SC(Nc2ccc(C)cc2)C1=O (stereo not given) | -10%
48 | Fc1ccc2nc(Nc3nc4c(F)cc(F)cc4s3)sc2c1 | 4% (active)
49 | O=c1c2cc(Cl)ccc2nc(-c2ccc(Cl)c(Cl)c2)n1O | 124% (active)
50 | CCn1c(O)c(N=NC(=S)NCC2CCCO2)c2ccccc21 (stereo not given) | -1%

Reference: PubChem BioAssay AID1835 (Johns Hopkins Ion Channel Center, 2009)
